Pf growth 96h = P. falciparum growth inhibition at 96 hour, primary screen for plastid delayed-death inhibitors. P. falciparum luciferase reporter growth, 96 h. Potency, µM (titrated, usually from 28.7 µM), hits mostly inhibitors. 320,000 compounds, 6.9% hits. AID 504834
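Two-generation exposure (96 h) targets delayed-death phenotype. Reporter parasites carrying integrated firefly luciferase, in red cells at 2% hematocrit and 0.05% parasitemia final, kept at 37 C, 5% CO2; luminescence loss indicates inhibition.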
Pf growth 48h = P. falciparum growth inhibition at 48 hours (one generation). P. falciparum luciferase growth in erythrocytes, 48 h. Potency, µM (highest dose often 28.7 µM), hits mostly inhibitors. 310,000 compounds, 5.9% hits. AID 504832
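Cell-based growth assay: transgenic P. falciparum expressing firefly luciferase, cultured in red cells within RPMI 1640 containing 0.5% w/v Albumax, 24 mM bicarbonate and gentamycin. A drop in luciferase activity indicates inhibition.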
MARV entry inh = blocks Marburg virus binding to or entry into cells. 300,000 compounds, 1.8% hits. Potency, µM (highest dose often 37.8 µM), hits mostly inhibitors. Marburg virus pseudotyped entry inhibition, cell reporter; calls by dose curve; tested in HEK293 cells
Shiga toxin inh = blocks Shiga toxin action in Vero cells; AID 2315; inhibition, % at 38.7 µM; Vero cells, Shiga toxin protein synthesis inhibition reporter; 290,000 compounds, 9.2% hits; in the data active = inhibition mostly above about 28%, no sharp cut-off; inactive = mostly below about 43%
LASV entry inh = Lassa virus entry inhibition; Lassa virus pseudotype entry inhibition, cell reporter; Potency, µM (highest dose often 37.9 µM), actives largely listed as inhibitors; 300,000 compounds, 1.2% hits; calls by dose curve; tested in HEK293 cells; note: nearly all actives have a fitted effect of over 50% in size
CHX counter = counter-screen hit for Shiga toxin inhibitors, cycloheximide | cell reporter, cycloheximide protein synthesis inhibition counterscreen | 300,000 compounds, 12% hits | max response, %; in the data active = max response mostly above about 13%, no sharp cut-off; inactive = mostly below about 14%; note: read at 38.3 µM for the half of the compounds with a filed dose
Of the large screens only hits and unclear results are named; the others gave an inactive call. Compounds with a hit are over-represented: about 19% of the library has one in this group of screens. Unless noted, calls come from the whole dose curve; as a rule, active = well fitted inhibition curve with a large enough effect; inconclusive = small, poorly fitted or top-dose-only effect, or another doubt; inactive = no such curve, though single readings can be large or run the other way.

COc1ccc(/C=C/C(=O)OCC(=O)Nc2cc(S(=O)(=O)N(C)C)ccc2Cl)cc1	Shiga toxin inh 58, CHX counter 13
COc1ccc(C)cc1NC(=O)c1cc(S(=O)(=O)N2CCCCC2)ccc1N1CCOCC1	Pf growth 96h inconclusive, Pf growth 48h 12µM (no result: MARV entry inh, Shiga toxin inh, LASV entry inh, CHX counter)
COc1ccc(Nc2nc(N)nc(C(F)(F)F)n2)c(OC)c1	Pf growth 96h inconclusive, CHX counter 25
CCOc1ccc(N(CC(=O)NCCSCc2ccco2)S(=O)(=O)c2ccc(F)cc2)cc1	Pf growth 48h inconclusive, LASV entry inh inconclusive
Cn1c(SCC(=O)N2CCc3ccccc3C2)nnc1-c1cccs1	none
COc1ccc(-n2ncc3c2ncn2nc(Cc4ccccc4)nc32)cc1	MARV entry inh inconclusive (no result: Pf growth 96h, Pf growth 48h, Shiga toxin inh, CHX counter)
CCOC(=O)c1c(C)n(CC(O)CN(C)C)c2cc(Br)c(OC)cc12 (stereo not drawn)	Pf growth 96h inconclusive, Pf growth 48h inconclusive, MARV entry inh inconclusive
CCOC(=O)c1cc(-c2ccccc2)n(CCC(=O)NCc2ccccc2Cl)c1C	none (no result: Pf growth 96h, Pf growth 48h, MARV entry inh, Shiga toxin inh, CHX counter)
Cc1ccc(O)c(NC(=O)c2noc3c2CCCCC3)c1	MARV entry inh inconclusive, Shiga toxin inh 185, LASV entry inh inconclusive, CHX counter 42
CCCCNc1nc2c(S(=O)(=O)c3ccc(C)c(C)c3)nnn2c2ccsc12	none (no result: Pf growth 96h, Pf growth 48h, MARV entry inh, Shiga toxin inh, CHX counter)
COc1ccc(-c2ccc(=O)n(Cc3ccccc3)n2)cc1	Shiga toxin inh 28.2, CHX counter 21.1 (no result: MARV entry inh, LASV entry inh)
NC(=O)NCc1ccc(C(=O)OCc2ccncc2)cc1	none
O=C(Cc1nc2ccccc2[nH]c1=O)c1ccccc1	MARV entry inh inconclusive, Shiga toxin inh 69, CHX counter 51
COc1cc(C2Nc3c(F)cccc3C3C=CCC32)cc(Br)c1OC (stereo not drawn)	Pf growth 48h 9.28µM, MARV entry inh inconclusive
COCCCn1c(SCC(=O)N2CCOCC2)nc2ccccc2c1=O	Pf growth 96h inconclusive
COc1ccc(C(=O)N(C)CC(=O)Nc2cccc(F)c2)cc1S(=O)(=O)NC1CCCC1	Pf growth 96h inconclusive, Pf growth 48h inconclusive (no result: Shiga toxin inh, CHX counter)
CC1CN(c2ccc([N+](=O)[O-])cc2Cl)CCN1S(C)(=O)=O (stereo not drawn)	Pf growth 48h 3.3µM (no result: MARV entry inh, LASV entry inh)
CCN1C(=O)[C@H]2[C@@H](c3ccc(-c4ccc(Cl)c(Cl)c4)cc3)N3CCCC[C@@]3(C(=O)OC)[C@H]2C1=O	Pf growth 48h inconclusive (no result: MARV entry inh, Shiga toxin inh, LASV entry inh, CHX counter)
COCCNc1nnc(Cc2ccccc2)c(=O)[nH]1	none
O=C(Nc1cc2c(cc1Br)OCCO2)c1cccnc1	CHX counter 24 (no result: MARV entry inh, LASV entry inh)
CNC(=O)N(O)C1N(C)C(=O)N(CC(=O)OC)C1(C)C (stereo not drawn)	none
COc1ccccc1NC(=S)NC1CCC(CC2CCC(NC(=S)Nc3ccccc3OC)CC2)CC1 (stereo not drawn)	Pf growth 96h 8.3µM, Pf growth 48h 12µM
CCN(CC)c1ncnc2c1[nH]c1ccccc12	Pf growth 48h 4.1µM, MARV entry inh inconclusive (no result: Pf growth 96h)
Cc1ccccc1/C=c1\s/c(=C\C(=O)C(C)(C)C)[nH]c1=O	Pf growth 96h inconclusive, MARV entry inh inconclusive, LASV entry inh inconclusive, CHX counter 24 (no result: Pf growth 48h)
COc1ccccc1NC(=O)CSc1nnnn1C1CCCC1	none
Cc1ccc(-n2ncc3c(N4CCC(C)CC4)ncnc32)cc1C	none (no result: Pf growth 96h, Pf growth 48h, MARV entry inh, Shiga toxin inh, CHX counter)
CC1=CC2(O)OCCN(CCO)C2=CC1=O (stereo not drawn)	MARV entry inh inconclusive
COc1ccc2nc(NC(=O)C3CCCN(S(=O)(=O)c4cccs4)C3)sc2c1 (stereo not drawn)	Pf growth 96h inconclusive, Pf growth 48h 9.28µM, MARV entry inh inconclusive, LASV entry inh inconclusive
COc1cc2cc(CN(CCc3cccc(C)c3)C(=S)NCCCN(C)C)c(=O)[nH]c2cc1OC	Pf growth 48h 13µM, MARV entry inh inconclusive, LASV entry inh inconclusive
CC(=O)c1ccc(N2CCN(C(=S)Nc3cccc(F)c3)CC2)cc1	none
CCCc1nnc(NC(=O)c2c(O)c3c([nH]c2=O)CCCC3)s1	MARV entry inh inconclusive
CSc1ccccc1OCc1cc(C(=O)N(C)Cc2ccncn2)no1	Shiga toxin inh 105, CHX counter 49
Clc1cccc2sc(N3CCCC3)nc12	Shiga toxin inh active, CHX counter 20
CCC(c1nnnn1C1CCCC1)N1CCN(c2cccc(OC)c2)CC1 (stereo not drawn)	Pf growth 48h 12µM, MARV entry inh inconclusive
COc1cccc(-n2nc(C(=O)N3CCC4(CC3)OCCO4)c3ccccc3c2=O)c1	none
O=C(NN1CCOCC1)c1cccc2ccccc12	none
CN(C(=O)c1cc(COc2ccc(F)cc2Cl)on1)C1CCCc2ccccc21 (stereo not drawn)	Pf growth 48h inconclusive (no result: MARV entry inh, LASV entry inh)
O=C(O)c1cc(S(=O)(=O)N2CCCc3ccccc32)ccc1Cl	none
CCC(C)N1CC(O)=C(c2nc3ccccc3[nH]2)C1=N (stereo not drawn)	Shiga toxin inh 83.7, LASV entry inh inconclusive (no result: Pf growth 96h)
O=C(Nc1cccc(O)c1)c1ccccc1	MARV entry inh inconclusive, Shiga toxin inh 38, CHX counter 20
Cc1ccc(C(=O)Nc2cccc(C(=O)N3CCN(C)CC3)c2)cc1	Shiga toxin inh 71, CHX counter 30
O=S(=O)(c1ccccc1F)N1CCCc2ccccc21	Pf growth 96h inconclusive, Pf growth 48h inconclusive (no result: MARV entry inh, LASV entry inh)
CCn1c(Cn2nnc(-c3ccccc3)n2)nnc1SCC(=O)Nc1ccc(C(C)=O)cc1	Pf growth 96h inconclusive, Pf growth 48h inconclusive, MARV entry inh inconclusive, Shiga toxin inh 57, CHX counter 44
COc1ccc(-c2cc3nc(C4CCN(C(=O)OC(C)(C)C)CC4)c(C(=O)O)cn3n2)cc1	Pf growth 48h 1.3µM
O=C(O)c1ccc(CSc2nc3ccc(N4C(=O)C5C6C=CC(C6)C5C4=O)cc3s2)cc1 (stereo not drawn)	MARV entry inh inconclusive
O=C(Nc1ccc2c(c1)OCCO2)C1CC(c2ccccc2Cl)=NO1 (stereo not drawn)	Shiga toxin inh 117, CHX counter 61
COc1cccc(Nc2nc3ccccc3n3nnnc23)c1	MARV entry inh inconclusive (no result: Pf growth 96h, Pf growth 48h)
CN1CCc2ccc(NC(=O)c3ccc(C(F)(F)F)cc3)cc2C1	Pf growth 48h inconclusive, Shiga toxin inh 25, CHX counter 14 (no result: MARV entry inh, LASV entry inh)
C=CCSC(=C(C#N)C#N)c1cc2c([nH]1)CCCC2	Pf growth 48h inconclusive, MARV entry inh inconclusive, LASV entry inh 11µM, CHX counter 25 (no result: Pf growth 96h)
Cc1ccc(NC(=O)c2sc3nc4n(c(=O)c3c2C)CCCCC4)c(Br)c1	none (no result: Pf growth 96h, Pf growth 48h, MARV entry inh, Shiga toxin inh, CHX counter)
O=C1CCCN1CCCNS(=O)(=O)c1ccc(Br)s1	none
CC(Sc1nc2sc3c(c2c(=O)n1-c1ccccc1)CCCC3)C(=O)O (stereo not drawn)	none (no result: LASV entry inh)
CN(C)S(=O)(=O)c1cccc(C(=O)Nc2ccccc2N2CCCCC2)c1	Pf growth 96h inconclusive, Pf growth 48h inconclusive, MARV entry inh inconclusive, LASV entry inh inconclusive
CC(C)c1ccc2c(c1)C(N1CCN(C)CC1)Cc1cccnc1S2 (stereo not drawn)	MARV entry inh 11µM (no result: Pf growth 96h, Pf growth 48h, Shiga toxin inh, CHX counter)
COc1ccc(OC)c(C(O)c2coc3ccc(O)c(CN(C)C)c23)c1 (stereo not drawn)	none
CC(NC(=O)c1ccc(F)cc1)c1ccc2c(c1)CCCC2 (stereo not drawn)	none
C/C(=N\OCc1ccc(C#N)cc1)c1ccc(S(=O)(=O)N(C)C)cc1	Pf growth 96h inconclusive, Shiga toxin inh 80, CHX counter 48 (no result: MARV entry inh, LASV entry inh)
CC1=CC(=C2C(=O)c3ccccc3C2=O)C=C(C)N1Cc1ccco1	Pf growth 96h inconclusive, MARV entry inh inconclusive, Shiga toxin inh 65.7, CHX counter 37.0
Cc1cc(C(=O)Nc2cccc(O)c2)co1	Pf growth 96h inconclusive, CHX counter 32
COc1ccc(C(=O)Nn2cnc3scc(-c4cccs4)c3c2=O)c(O)c1	MARV entry inh inconclusive, Shiga toxin inh 116, CHX counter 31
C/C(=N/N=C(/C)c1cccs1)c1cccs1	Shiga toxin inh 73, CHX counter 31
N=c1oc2cc(O)ccc2cc1C(=O)Nc1nc2ccccc2s1	Pf growth 96h inconclusive, MARV entry inh inconclusive, LASV entry inh inconclusive, CHX counter 64
CCn1c(O)c(N=NC(=O)c2cccnc2)c2cc(Br)ccc21	Pf growth 96h inconclusive, Pf growth 48h 10.4µM, MARV entry inh inconclusive, LASV entry inh inconclusive
Cc1cccc(C2C=C(c3ccc(C)c(C)c3)Nc3nnnn32)c1 (stereo not drawn)	none (no result: Pf growth 96h, Pf growth 48h, MARV entry inh, Shiga toxin inh, CHX counter)

Source: PubChem BioAssay (National Center for Advancing Translational Sciences (NCATS))
